Data from the supplement of paper PMC10849652.
The full data set covers some 7,900 targets. This sample favours those with a hit. About 0.6% of all pairs of compound and target were hits.

Columns and labels:
Experiment in all cases: log2 fold change, soluble protein after heating vs DMSO (PISA); higher = thermal stabilisation; K562 cells, 10 uM, 30 min; active = over 0.2 and 3.5 SD of the protein, either way, in both replicates (recomputed)
[1] = compound: NC(=O)Nc1cc(-c2cccc(F)c2)sc1C(=O)N[C@H]1CCCNC1
Summary of the method: (§1)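 Soluble protein was quantified by TMTpro 16plex LC-MS/MS after channel sums were equalised. It was obtained as the supernatant after 21,000xg for 90 min from pooled aliquots of K562 cells (2×10^6 cells/mL, 10 μM compound, 30 min) heated for 3 min across 48°C-58°C and extracted in PBS with 0.5% NP-40 at 4°C. Thermal stability values are relative to control samples and come from duplicates. They are given as log2 fold changes.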

[2] = compound: NC(=O)c1cnc(N[C@@H]2CCCC[C@@H]2N)nc1Nc1cccc(-n2nccn2)c1
Summary of the method: as §1

[3] = compound: NC1(c2ccc(-c3nc4ccn5c(=O)[nH]nc5c4cc3-c3ccccc3)cc2)CCC1
Summary of the method: as §1

[4] = compound: NCC(=O)Nc1ccc(-n2nc(C(F)(F)F)cc2-c2ccc3c(ccc4ccccc43)c2)cc1
Summary of the method: as §1

[5] = compound: Nc1ccccc1NC(=O)c1ccc(CNC(=O)OCc2cccnc2)cc1 [entinostat]
Summary of the method: as §1

[6] = compound: O=C(CCCCCCC(=O)Nc1ccccc1)NO [vorinostat]
Summary of the method: as §1

[7] = compound: O=C(CCCCCCNC(=O)c1cnc(N(c2ccccc2)c2ccccc2Cl)nc1)NO [citarinostat]
Summary of the method: as §1

[8] = compound: O=C(O)c1ccc2c(c1)nc(Nc1cccc(Cl)c1)c1ccncc12 [silmitasertib]
Summary of the method: as §1

[9] = compound: O=C1NC(=O)C(c2cnc3ccccn23)=C1c1cn2c3c(cc(F)cc13)CN(C(=O)N1CCCCC1)CC2
Summary of the method: as §1

[10] = compound: c1cc(OCCN2CCCCC2)cc(-c2n[nH]c3ccc(-c4nnc[nH]4)cc23)c1
Summary of the method: as §1

Measured: log2 fold change

ERCC2 (UniProt P18074)
inactive: [1] -0.015 | [2] -0.011 | [3] -0.109 | [4] 0.004 | [5] 0.014 | [6] 0.045 | [7] 0.103 | [8] -0.052 | [9] -0.092 | [10] -0.039

FADS1, A0A0A0MR51
inactive: [1] -0.041 | [2] -0.036 | [3] -0.074 | [4] 0.036 | [5] -0.002 | [6] -0.105 | [7] -0.029 | [8] 0.014 | [9] -0.15 | [10] -0.029

DNM2 (UniProt P50570)
inactive: [1] -0.019 | [2] -0.037 | [3] -0.153 | [4] -0.023 | [5] 0.005 | [6] 0.03 | [7] 0.051 | [8] -0.054 | [9] 0.008 | [10] -0.014

EXOC1 (UniProt Q9NV70)
inactive: [1] 0.043 | [2] -0.162 | [3] -0.228 | [4] -0.065 | [5] 0.062 | [6] 0.082 | [7] 0.014 | [8] 0.127 | [9] 0.069 | [10] -0.165

EXOSC10 (UniProt Q01780)
inactive: [1] -0.49 | [2] -0.054 | [3] 0.014 | [4] -0.189 | [5] -0.339 | [6] 0.039 | [7] -0.125 | [8] 0.041 | [9] -0.044 | [10] 0.01

EIF4A1 (UniProt P60842)
Sequence of UniProt P60842 (P60842 whole entry, looked up): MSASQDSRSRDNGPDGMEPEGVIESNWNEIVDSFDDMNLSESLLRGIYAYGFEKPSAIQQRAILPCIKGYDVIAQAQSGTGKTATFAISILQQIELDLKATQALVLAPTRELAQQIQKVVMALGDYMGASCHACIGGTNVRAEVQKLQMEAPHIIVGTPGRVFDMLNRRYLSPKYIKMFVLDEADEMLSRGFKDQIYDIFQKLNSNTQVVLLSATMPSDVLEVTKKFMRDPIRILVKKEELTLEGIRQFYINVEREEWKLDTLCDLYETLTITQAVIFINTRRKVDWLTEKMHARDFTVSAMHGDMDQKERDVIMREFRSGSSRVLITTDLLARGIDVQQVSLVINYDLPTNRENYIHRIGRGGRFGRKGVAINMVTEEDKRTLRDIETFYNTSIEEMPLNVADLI
inactive: [1] 0.148 | [2] -0.08 | [3] -0.029 | [4] -0.044 | [5] 0.079 | [6] 0.068 | [7] 0.088 | [8] -0.01 | [9] -0.01 | [10] -0.05

EXOC5 (UniProt O00471)
inactive: [1] 0.01 | [2] -0.101 | [3] -0.222 | [4] -0.063 | [5] 0.069 | [6] 0.086 | [7] 0.027 | [8] 0.042 | [9] -0.02 | [10] -0.153

EXOC2 (UniProt Q96KP1)
inactive: [1] 0.039 | [2] -0.084 | [3] -0.218 | [4] -0.024 | [5] 0.052 | [6] -0.013 | [7] 0.105 | [8] 0.035 | [9] 0.028 | [10] -0.102

ELOC (UniProt Q15369)
Sequence of UniProt Q15369 (Q15369 whole entry, looked up): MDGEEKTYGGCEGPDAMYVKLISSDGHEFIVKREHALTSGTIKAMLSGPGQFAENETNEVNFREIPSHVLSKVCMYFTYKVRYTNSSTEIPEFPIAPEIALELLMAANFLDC
inactive: [1] -0.008 | [2] -0.011 | [3] -0.015 | [4] -0.008 | [5] 0.024 | [6] 0.024 | [7] 0.036 | [8] -0.007 | [9] -0.107 | [10] -0.053

DTWD1 (UniProt Q8N5C7)
inactive: [1] -0.001 | [2] 0.014 | [3] -0.147 | [4] -0.04 | [5] 0.063 | [7] -0.001 | [8] -0.004 | [9] 0.014 | [10] -0.064
active: [6] 0.246

EGLN1 (UniProt Q9GZT9)
inactive: [1] 0.095 | [2] -0.016 | [3] -0.043 | [4] -0.029 | [5] -0.009 | [6] 0.021 | [7] 0.034 | [8] 0.024 | [9] 0.014 | [10] -0.178

DNAJB12 (UniProt Q9NXW2)
Sequence of UniProt Q9NXW2 (Q9NXW2 whole entry, looked up): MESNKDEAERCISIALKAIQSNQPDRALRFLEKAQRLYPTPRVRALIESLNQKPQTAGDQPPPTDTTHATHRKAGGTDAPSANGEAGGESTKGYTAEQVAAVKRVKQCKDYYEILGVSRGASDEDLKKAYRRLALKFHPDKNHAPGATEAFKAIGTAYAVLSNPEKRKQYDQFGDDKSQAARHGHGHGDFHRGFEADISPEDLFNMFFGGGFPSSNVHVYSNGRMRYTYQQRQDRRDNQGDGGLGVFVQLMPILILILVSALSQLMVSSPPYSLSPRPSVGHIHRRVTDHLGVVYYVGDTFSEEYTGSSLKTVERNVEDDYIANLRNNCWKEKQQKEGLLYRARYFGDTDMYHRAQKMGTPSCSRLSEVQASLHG
inactive: [1] -0.03 | [2] -0.018 | [3] -0.048 | [4] -0.029 | [5] 0.001 | [6] 0.027 | [7] 0.027 | [8] 0.079 | [9] -0.038 | [10] 0.002

DHRS1 (UniProt Q96LJ7)
active: [9] 0.834
inactive: [1] -0.118 | [2] -0.047 | [3] 0.184 | [4] 0.095 | [5] -0.082 | [6] -0.098 | [7] -0.237 | [8] 0 | [10] 0.291

DEGS1 (UniProt O15121)
inactive: [1] -0.101 | [2] 0.249 | [3] 0.086 | [4] -0.169 | [5] -0.006 | [6] 0.077 | [7] 0.109 | [8] -0.053 | [9] -0.003 | [10] -0.063

DCAF16 (UniProt Q9NXF7)
inactive: [1] -0.122 | [2] -0.109 | [3] -0.09 | [4] -0.036 | [5] 0.02 | [6] 0.004 | [7] 0.07 | [8] 0.082 | [9] -0.09 | [10] -0.041

EEF1AKNMT (UniProt Q8N6R0)
inactive: [1] -0.025 | [2] -0.061 | [3] -0.109 | [4] -0.017 | [5] 0.038 | [6] 0.161 | [7] -0.002 | [8] 0.059 | [9] 0.055 | [10] 0.031

DNAH11 (UniProt Q96DT5)
inactive: [1] -0.099 | [2] -0.064 | [3] 0.346 | [4] 0.044 | [5] -0.032 | [6] -0.24 | [7] -0.213 | [8] 0.197 | [9] -0.098 | [10] -0.09

DHX40 (UniProt Q8IX18)
inactive: [1] -0.093 | [2] -0.036 | [3] -0.157 | [4] -0.042 | [5] -0.004 | [6] -0.097 | [7] 0.081 | [8] -0.027 | [9] -0.116 | [10] -0.04

EIF3J (UniProt O75822)
inactive: [1] 0.035 | [2] -0.033 | [3] -0.072 | [4] 0.007 | [5] 0.012 | [6] 0.143 | [7] 0.001 | [8] 0.042 | [9] -0.017 | [10] 0.022

DTNBP1 (UniProt Q96EV8)
Sequence of UniProt Q96EV8 (Q96EV8 whole entry, looked up): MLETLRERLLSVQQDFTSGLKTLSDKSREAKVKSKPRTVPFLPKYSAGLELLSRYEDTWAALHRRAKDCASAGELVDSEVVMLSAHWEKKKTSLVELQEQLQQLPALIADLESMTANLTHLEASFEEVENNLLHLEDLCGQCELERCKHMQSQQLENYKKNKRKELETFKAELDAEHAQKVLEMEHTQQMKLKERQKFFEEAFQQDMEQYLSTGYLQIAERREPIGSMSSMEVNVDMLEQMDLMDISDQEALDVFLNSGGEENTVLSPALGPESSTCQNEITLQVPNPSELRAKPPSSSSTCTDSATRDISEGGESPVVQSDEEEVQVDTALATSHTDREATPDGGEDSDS
inactive: [1] -0.022 | [2] -0.011 | [3] -0.038 | [4] -0.063 | [5] 0.033 | [6] 0.091 | [7] -0.001 | [8] -0.013 | [9] -0.032 | [10] -0.042

DYNC1LI2 (UniProt O43237)
inactive: [1] 0.093 | [2] -0.021 | [3] 0.206 | [4] -0.075 | [5] -0.026 | [6] 0.075 | [7] -0.101 | [8] 0.214 | [9] 0.158 | [10] -0.108

EEF1B2 (UniProt P24534)
Sequence of UniProt P24534 (P24534 whole entry, looked up): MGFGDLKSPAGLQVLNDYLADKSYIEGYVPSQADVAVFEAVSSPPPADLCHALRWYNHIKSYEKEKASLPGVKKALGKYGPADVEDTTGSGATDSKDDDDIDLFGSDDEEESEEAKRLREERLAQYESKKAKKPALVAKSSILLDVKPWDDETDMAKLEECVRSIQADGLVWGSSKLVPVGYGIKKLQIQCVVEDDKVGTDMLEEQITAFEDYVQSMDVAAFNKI
inactive: [1] 0.012 | [2] -0.112 | [3] -0.035 | [4] -0.09 | [5] 0.04 | [6] 0.02 | [7] 0.004 | [8] 0.027 | [9] -0.007 | [10] -0.035

DNAJC19 (UniProt Q96DA6)
inactive: [1] -0.014 | [2] 0.004 | [3] -0.017 | [4] -0.006 | [5] 0.004 | [6] -0.03 | [7] 0.024 | [8] -0.018 | [9] 0.01 | [10] -0.015

DNAAF2 (UniProt Q9NVR5)
inactive: [1] 0.039 | [2] 0.025 | [3] -0.042 | [4] -0.044 | [5] -0.06 | [6] 0 | [7] -0.034 | [8] 0.016 | [9] -0.003 | [10] -0.03

DHCR7 (UniProt Q9UBM7)
Sequence of UniProt Q9UBM7 (Q9UBM7 whole entry, looked up): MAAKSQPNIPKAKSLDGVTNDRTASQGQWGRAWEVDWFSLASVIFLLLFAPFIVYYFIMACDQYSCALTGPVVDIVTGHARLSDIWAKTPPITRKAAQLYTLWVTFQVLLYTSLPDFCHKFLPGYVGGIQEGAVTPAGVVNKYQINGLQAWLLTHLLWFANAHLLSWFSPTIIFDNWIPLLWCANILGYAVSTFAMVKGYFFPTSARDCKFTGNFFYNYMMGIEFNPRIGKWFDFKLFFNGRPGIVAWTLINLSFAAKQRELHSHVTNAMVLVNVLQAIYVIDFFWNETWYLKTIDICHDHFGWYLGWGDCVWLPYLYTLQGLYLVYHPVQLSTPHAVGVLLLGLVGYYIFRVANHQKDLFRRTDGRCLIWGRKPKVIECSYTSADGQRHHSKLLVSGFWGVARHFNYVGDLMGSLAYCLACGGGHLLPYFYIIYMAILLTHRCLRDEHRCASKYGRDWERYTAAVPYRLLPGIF
inactive: [1] 0.08 | [2] 0.014 | [3] 0.239 | [4] -0.134 | [5] 0.082 | [6] 0.03 | [7] -0.023 | [8] -0.084 | [9] -0.04 | [10] -0.026

DOHH (UniProt Q9BU89)
inactive: [1] 0.043 | [2] 0.056 | [3] 0.278 | [4] 0.009 | [5] -0.106 | [6] -0.04 | [7] 0.017 | [8] 0.047 | [9] 0.153 | [10] 0.283

DMXL1 (UniProt Q9Y485)
Sequence of UniProt Q9Y485 (Q9Y485 whole entry, looked up): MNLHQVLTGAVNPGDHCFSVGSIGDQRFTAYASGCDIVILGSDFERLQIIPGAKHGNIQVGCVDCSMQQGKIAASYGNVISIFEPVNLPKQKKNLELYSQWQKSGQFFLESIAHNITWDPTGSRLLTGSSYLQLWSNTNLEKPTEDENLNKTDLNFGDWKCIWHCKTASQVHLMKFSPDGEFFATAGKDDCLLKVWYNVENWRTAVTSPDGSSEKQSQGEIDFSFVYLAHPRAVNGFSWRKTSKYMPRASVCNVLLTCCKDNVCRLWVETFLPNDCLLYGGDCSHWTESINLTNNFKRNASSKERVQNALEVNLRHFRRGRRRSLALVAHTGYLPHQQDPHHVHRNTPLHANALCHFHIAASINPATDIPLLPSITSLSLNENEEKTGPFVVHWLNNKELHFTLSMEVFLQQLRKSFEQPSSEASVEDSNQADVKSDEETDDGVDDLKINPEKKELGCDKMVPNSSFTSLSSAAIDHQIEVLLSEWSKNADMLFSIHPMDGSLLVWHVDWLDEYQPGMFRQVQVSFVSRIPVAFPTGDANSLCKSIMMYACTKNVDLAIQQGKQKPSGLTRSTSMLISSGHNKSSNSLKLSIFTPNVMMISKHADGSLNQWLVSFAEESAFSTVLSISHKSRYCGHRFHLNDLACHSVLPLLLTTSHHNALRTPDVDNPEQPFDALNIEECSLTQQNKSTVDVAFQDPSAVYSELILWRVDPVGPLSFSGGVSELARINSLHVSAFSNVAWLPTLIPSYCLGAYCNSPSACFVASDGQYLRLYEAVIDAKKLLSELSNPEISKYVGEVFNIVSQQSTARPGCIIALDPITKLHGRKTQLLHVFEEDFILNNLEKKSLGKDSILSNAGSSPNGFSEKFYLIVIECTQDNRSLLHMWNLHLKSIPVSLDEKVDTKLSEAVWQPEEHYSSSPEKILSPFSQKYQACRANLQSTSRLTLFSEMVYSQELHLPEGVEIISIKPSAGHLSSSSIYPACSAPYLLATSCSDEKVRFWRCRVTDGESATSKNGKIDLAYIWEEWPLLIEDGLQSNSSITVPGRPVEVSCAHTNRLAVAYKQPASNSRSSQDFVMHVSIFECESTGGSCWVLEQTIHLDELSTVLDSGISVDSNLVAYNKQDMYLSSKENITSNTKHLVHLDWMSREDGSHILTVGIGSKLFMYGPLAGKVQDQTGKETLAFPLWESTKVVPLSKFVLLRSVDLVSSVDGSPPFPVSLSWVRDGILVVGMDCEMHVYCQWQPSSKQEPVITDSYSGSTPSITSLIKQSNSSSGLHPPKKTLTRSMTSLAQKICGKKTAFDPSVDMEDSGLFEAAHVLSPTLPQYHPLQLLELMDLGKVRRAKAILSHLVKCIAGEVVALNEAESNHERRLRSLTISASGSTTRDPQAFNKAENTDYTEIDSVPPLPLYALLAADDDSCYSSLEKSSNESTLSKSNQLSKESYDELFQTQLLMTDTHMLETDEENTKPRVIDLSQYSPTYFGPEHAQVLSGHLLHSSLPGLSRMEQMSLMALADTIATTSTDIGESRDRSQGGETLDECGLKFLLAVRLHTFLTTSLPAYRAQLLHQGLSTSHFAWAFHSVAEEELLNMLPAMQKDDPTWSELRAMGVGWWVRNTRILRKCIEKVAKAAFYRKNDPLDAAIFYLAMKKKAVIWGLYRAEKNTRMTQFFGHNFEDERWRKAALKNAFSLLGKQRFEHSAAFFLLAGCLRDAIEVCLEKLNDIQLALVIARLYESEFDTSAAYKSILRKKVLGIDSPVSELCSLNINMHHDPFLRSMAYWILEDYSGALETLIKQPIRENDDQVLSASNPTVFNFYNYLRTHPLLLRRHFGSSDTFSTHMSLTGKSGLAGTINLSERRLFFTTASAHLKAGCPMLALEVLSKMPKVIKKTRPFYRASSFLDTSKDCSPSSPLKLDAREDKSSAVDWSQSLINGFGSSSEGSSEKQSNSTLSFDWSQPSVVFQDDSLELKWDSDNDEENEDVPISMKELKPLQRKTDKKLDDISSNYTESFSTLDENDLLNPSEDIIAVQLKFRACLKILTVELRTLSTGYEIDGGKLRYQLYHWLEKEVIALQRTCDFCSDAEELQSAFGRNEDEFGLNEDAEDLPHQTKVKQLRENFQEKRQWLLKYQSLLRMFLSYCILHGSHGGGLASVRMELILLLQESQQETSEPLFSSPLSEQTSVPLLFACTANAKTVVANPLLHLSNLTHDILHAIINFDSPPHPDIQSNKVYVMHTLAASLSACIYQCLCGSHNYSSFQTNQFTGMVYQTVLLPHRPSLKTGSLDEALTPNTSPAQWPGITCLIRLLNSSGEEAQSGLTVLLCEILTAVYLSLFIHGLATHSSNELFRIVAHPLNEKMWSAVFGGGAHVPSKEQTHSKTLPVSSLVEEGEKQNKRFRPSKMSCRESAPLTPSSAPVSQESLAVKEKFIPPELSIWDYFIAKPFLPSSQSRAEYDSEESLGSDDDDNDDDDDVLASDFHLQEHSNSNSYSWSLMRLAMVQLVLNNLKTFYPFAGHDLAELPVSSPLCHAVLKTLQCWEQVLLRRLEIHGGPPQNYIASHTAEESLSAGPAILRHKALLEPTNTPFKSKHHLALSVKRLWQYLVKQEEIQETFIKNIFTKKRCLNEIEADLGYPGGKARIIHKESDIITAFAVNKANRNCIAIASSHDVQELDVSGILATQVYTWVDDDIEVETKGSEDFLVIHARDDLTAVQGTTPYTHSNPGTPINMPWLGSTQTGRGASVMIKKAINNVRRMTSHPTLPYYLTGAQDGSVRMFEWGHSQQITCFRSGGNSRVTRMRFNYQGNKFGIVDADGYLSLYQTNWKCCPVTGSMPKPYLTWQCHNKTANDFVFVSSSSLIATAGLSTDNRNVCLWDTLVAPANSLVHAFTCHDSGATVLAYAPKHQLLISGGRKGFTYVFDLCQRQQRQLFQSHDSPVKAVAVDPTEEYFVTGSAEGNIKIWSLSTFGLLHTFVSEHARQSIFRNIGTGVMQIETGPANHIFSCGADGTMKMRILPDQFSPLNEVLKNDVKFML
inactive: [1] -0.026 | [2] -0.075 | [3] -0.052 | [4] -0.015 | [5] 0.033 | [6] 0.069 | [7] 0.005 | [8] 0.04 | [9] -0.007 | [10] -0.071

ELOVL5 isoform 2 (UniProt Q9NYP7)
inactive: [1] -0.07 | [2] 0.001 | [3] -0.194 | [4] -0.065 | [5] 0.056 | [6] 0.062 | [7] 0 | [8] 0.098 | [9] 0.035 | [10] -0.158

EXOC7 (UniProt Q9UPT5)
inactive: [1] 0.009 | [2] -0.142 | [3] -0.223 | [4] -0.022 | [5] 0.04 | [6] 0.09 | [7] 0.077 | [8] 0.052 | [9] 0.028 | [10] -0.012

DTYMK (UniProt P23919)
inactive: [1] 0.005 | [2] -0.011 | [3] -0.169 | [4] -0.014 | [5] -0.035 | [6] 0.043 | [7] 0.047 | [8] -0.04 | [9] -0.058 | [10] -0.071
